± gives the standard deviation.

The assay concerns EfPiwi piRISC loaded with L1MC piRNA (26 nt). The assay is described as follows: pre-steady-state target cleavage rate (min^-1); auxiliary factor: 500 nM Ephydatia muelleri Gtsf1; guide: L1MC piRNA 5'p-UAACUAAAUACUAUGCAAGCUGUAGG; MIWI and MILI are mouse PIWI proteins and EfPiwi is from a freshwater sponge; tags in brackets are library labels; higher = faster piRNA-guided slicing of the target. A digest of the protocol: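 Active affinity-purified piRISC (1 nM) loaded with one synthetic guide was mixed with a transcribed, DNA-blocked target RNA library (0.1 nM), with or without 500 nM GTSF1 partner protein, in HEPES–potassium acetate buffer at 33 °C for 0–8 or 0–960 min. Uncleaved targets were sequenced, normalised to depth and to weakly complementary targets, and pooled across three trials, with k3 capped at 0.0001 min^-1. The pre-steady-state cleavage rate was determined with a burst-and-steady-state fit.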
Take UCCUGGAUGAGCUAGCAUACUAUUUAGUUA: the “pre-steady-state target cleavage rate” value is 0.00286 ± 0.002. For UCCUGGAUCAGCUUUCAUAGUAUUUAGUUA, the “pre-steady-state target cleavage rate” value stood at 0.0103 ± 0.0032.

As to UCCUGCUACAGCUUCGAUAGUAUUUAGUUA, the “pre-steady-state target cleavage rate” value is 0.00756 ± 0.0026.

In the case of UCCUGGAACAGAUUGCAUAGUAUUUAGUUA, the “pre-steady-state target cleavage rate” value was determined as 0.0572 ± 0.014.

For UCCUGCUCCAGCUUGCAUAGUAUUUAGUUA, the “pre-steady-state target cleavage rate” value turned out to be 0.0877 ± 0.024. The figure for UCCUGGUUGUGCUUGCAUAGUAUUUAGUAA is 0.00401 ± 0.0038; for UCCUCCUACAGUUUGCAUAGUAUUUAGUUA it is 0.0845 ± 0.021. As for UCCUGCUACAGCAUGCAUAGUAAUUAGUUA, the figure is 0.007 ± 0.0024; as for UCCUCCUACAGGUUGCAUAGUAAUUAGUUA, 0.0115 ± 0.0031; as for UCCUGGAACGAGCUUGCAUAGUAUUUAGUUA, 0.00926 ± 0.0022. On to UCCUGCUACAGCUUGCAUAGUAUUAAGUUA, for which the “pre-steady-state target cleavage rate” value was determined as 0.0064 ± 0.0019. The figure for UCCUGGAUGAGCUUGCAUAGUAUUAAGUUA is 0.00469 ± 0.0021; for UCCUGGAACUGCUUGCAUAGUUUUUAGUUA it is 0.00498 ± 0.0026. As for UCCUGGAACAGCUUGAAUAGUAUUUAGUUA, the figure is 0.0656 ± 0.017. As for UCCUCCUACAGGAUGCAUAGUAUUUAGUUA, the figure is 0.0467 ± 0.011; as for UCCUGGAUGAGCUUGUAUAGUAUUUAGUUA, 0.0538 ± 0.014. On to UCCUGGUAAGCUUGCAUAGUAUUUAGUUA, for which the “pre-steady-state target cleavage rate” value was determined as 0.0168 ± 0.0044.

Take UCCUCCUACAGCUUGCAUGUAUUUAGUUA: the “pre-steady-state target cleavage rate” value worked out at 0.00924 ± 0.0046. As for UCCUGGUAGAGCUUGCAUAGUAAUUAGUUA, the “pre-steady-state target cleavage rate” value came to 0.00406 ± 0.0024. Regarding UCCUGCUACAGCUUCAUAGUAUUUAGUUA, the “pre-steady-state target cleavage rate” value was found to be 0.00994 ± 0.0031. The figure for UCCUCCUACAGCUUGCUUAGUAUAUAGUUA is 0.0127 ± 0.0069. The figure for UCCUGCUUCAGGUUGCAUAGUAUUUAGUUA is 0.0664 ± 0.015. Consider UCCUCUACAGCUUGCAUAGUAUUUAGUUA, for which the “pre-steady-state target cleavage rate” value was determined as 0.183 ± 0.045. As for UCCUGGAACACCUUGCAAAGUAUUUAGUUA, the figure is 0.00814 ± 0.0031.

Values taken from the supplement of paper PMC10338343.
